Here are results for 33 molecules from PubChem BioAssay (NCATS).

The conditions of experiment [1]: Ebola virus entry assay, blue channel fluorescence.
For experiment [2] the following is noted: Ebola virus entry reporter assay, green channel fluorescence.
For experiment [3] the following is noted: Ebola virus entry cell assay, ratio channel.
For experiment [4] the following is noted: Ebola virus entry assay, green channel fluorescence.
Experiment [5] can be described thus: Immunotoxin (SS1P) sensitization/mitigation study. Vehicle arm (DMEM) (AID 1159513). Also: potency is read from the fitted curve at half-maximal effect. The conditions noted are these: cell viability with vehicle (DMEM); series mostly up to 46.1 µM.
The conditions of experiment [6]: Ebola virus entry assay, reporter ratio channel; AC50: Channel type: primary unless noted; outcome: Channel type: primary unless noted.
The conditions of experiment [7]: Ebola virus entry assay, blue channel (ratio component).

For some of these results: Potency and affinity values are given separately. Calls of active or inactive are those of the source.

Consider `C[C@@H]1[C@H](O)[C@@H](C)/C=C/C=C\C=C\C=C\C=C\C=C\C=C\[C@H](O[C@@H]2O[C@H](C)[C@@H](O)[C@H](N)[C@@H]2O)C[C@@H]2O[C@](O)(C[C@@H](O)C[C@@H](O)[C@H](O)CC[C@@H](O)C[C@@H](O)CC(=O)O[C@H]1C)C[C@H](O)[C@H]2C(=O)O` (stereo in doubt), for which the molecule was called inactive in experiment [1], in experiment [2] and in experiment [3].
On to `C[C@]1(O)CC[C@H]2[C@@H]3CCC4=CC(=O)CC[C@]4(C)[C@@]3(F)[C@@H](O)C[C@@]21C`, for which the result in experiment [1], in experiment [2] and in experiment [3] was inactive.
Consider `C=CC1=C(C(=O)O)N2C(=O)[C@@H](NC(=O)/C(=N/OCC(=O)O)c3csc(N)n3)[C@H]2SC1` (stereo in doubt), for which the result in experiment [1], in experiment [2] and in experiment [3] was inactive.
In the case of `Nc1nc(NC2CC2)c2ncn([C@@H]3C=C[C@@H](CO)C3)c2n1`, the molecule was called inactive in experiment [1], in experiment [2] and in experiment [3].
`Clc1ccc2c(c1)C(c1ccccc1)=NCc1nncn1-2`: the call in experiment [1], in experiment [2] and in experiment [3] was inactive.
As for `CCOC(=O)C1=C[C@@H](OC(CC)CC)[C@H](NC(C)=O)[C@@H](N)C1`, the result in experiment [1], in experiment [2] and in experiment [3] was inactive.
As to `CC(C)[C@H](N)C(=O)OCC(CO)OCn1cnc2c(=O)[nH]c(N)nc21` (stereo not given in full), the result in experiment [1], in experiment [2] and in experiment [3] was inactive.
Take `C=CC(N)CCC(=O)O` (stereo not given): the molecule was classed as inactive in experiment [1], in experiment [2] and in experiment [3].
Regarding `CC(C)CN(C[C@@H](OP(=O)(O)O)[C@H](Cc1ccccc1)NC(=O)O[C@H]1CCOC1)S(=O)(=O)c1ccc(N)cc1`, the outcome in experiment [1], in experiment [2] and in experiment [3] was inactive.
Turning to `Cc1ccc(Nc2nccc(N(C)c3ccc4c(C)n(C)nc4c3)n2)cc1S(N)(=O)=O`, in experiment [4], the molecule was classed as inactive. Moreover, in experiment [5], the Potency was 20.9 µM (active).
Take `CCOc1cc(CC(=O)N[C@@H](CC(C)C)c2ccccc2N2CCCCC2)ccc1C(=O)O`: the outcome in experiment [1], in experiment [2] and in experiment [3] was inactive.
Take `CC(CCc1ccccc1)NCC(O)c1ccc(O)c(C(N)=O)c1` (stereo not given): the molecule was called inactive in experiment [1], in experiment [2] and in experiment [3].
As to `OCC(S)CS` (stereo not given), the outcome in experiment [1], in experiment [2] and in experiment [3] was inactive.
In the case of `Cc1nnc(C(C)C)n1C1C[C@H]2CC[C@@H](C1)N2CC[C@H](NC(=O)C1CCC(F)(F)CC1)c1ccccc1` (stereo not given in full), the result in experiment [1], in experiment [7] and in experiment [3] was inactive. Further, the outcome in experiment [6] is “inactive [Channel type: confirmation]”.
`CNC(C)[C@@H]1CC[C@@H](N)[C@@H](O[C@H]2[C@H](O)[C@@H](O[C@H]3OC[C@](C)(O)[C@H](NC)[C@H]3O)[C@H](N)C[C@@H]2N)O1` (stereo not given in full): the result in experiment [1], in experiment [2] and in experiment [3] was inactive.
Turning to `CO/N=C(\C(=O)N[C@@H]1C(=O)N2C(C(=O)O)=C(C[N+]3(C)CCCC3)CS[C@H]12)c1csc(N)n1`, the molecule was called inactive in experiment [1], in experiment [2] and in experiment [3].
Take `NC(=O)CC[C@@H]1NC(=O)[C@H](Cc2ccccc2)NC(=O)[C@H](Cc2ccc(O)cc2)NC(=O)[C@@H](N)CSSC[C@@H](C(=O)N2CCC[C@H]2C(=O)N[C@@H](CCCN=C(N)N)C(=O)NCC(N)=O)NC(=O)[C@H](CC(N)=O)NC1=O`: the call in experiment [1], in experiment [2] and in experiment [3] was inactive.
As for `CCCCCN(C)CCC(O)(P(=O)(O)O)P(=O)(O)O`, the result in experiment [1], in experiment [2] and in experiment [3] was inactive.
As to `OCCOCCN1CCN(C2=Nc3ccccc3Sc3ccccc32)CC1`, the molecule was classed as inactive in experiment [1], in experiment [7], in experiment [2] and in experiment [3].
As for `O=P(O)(O)C(O)(Cn1ccnc1)P(=O)(O)O`, the result in experiment [1], in experiment [2] and in experiment [3] was inactive.
On to `NC[C@H]1O[C@H](O[C@H]2[C@H](O)[C@@H](O[C@H]3O[C@H](CO)[C@@H](O)[C@H](N)[C@H]3O)[C@H](N)C[C@@H]2N)[C@H](O)[C@@H](O)[C@@H]1O`, for which the call in experiment [1], in experiment [2] and in experiment [3] was inactive.
Regarding `CN1C(=O)CC(=O)N(c2ccccc2)c2cc(Cl)ccc21`, the result in experiment [1], in experiment [2] and in experiment [3] was inactive.
`CC(C)c1nc(N(C)S(C)(=O)=O)nc(-c2ccc(F)cc2)c1/C=C/C(O)CC(O)CC(=O)O` (stereo not given): the call in experiment [1], in experiment [2] and in experiment [3] was inactive.
Turning to `CO[C@@]1(NC(=O)C2SC(=C(C(N)=O)C(=O)O)S2)C(=O)N2C(C(=O)O)=C(CSc3nnnn3C)CS[C@@H]21` (stereo not given in full), the call in experiment [1], in experiment [2] and in experiment [3] was inactive.
Take `CN(C)CCc1c[nH]c2ccc(Cn3cncn3)cc12`: the molecule was called inactive in experiment [1], in experiment [2] and in experiment [3].
In the case of `CC(=O)NCCCS(=O)(=O)O`, the molecule was called inactive in experiment [1], in experiment [2] and in experiment [3].
Consider `CC(C)(O/N=C(\C(=O)N[C@@H]1C(=O)N2C(C(=O)[O-])=C(C[n+]3ccccc3)CS[C@H]12)c1csc(N)n1)C(=O)O`, for which the call in experiment [1], in experiment [2] and in experiment [3] was inactive.
For the molecule `C#CCC(Cc1cnc2nc(N)nc(N)c2n1)c1ccc(C(=O)N[C@@H](CCC(=O)O)C(=O)O)cc1` (stereo not given in full), the outcome in experiment [1], in experiment [2] and in experiment [3] was inactive.
Regarding `CCNC(=O)[C@@H]1CCCN1C(=O)[C@H](CCCN=C(N)N)NC(=O)[C@H](CC(C)C)NC(=O)[C@@H](CC(C)C)NC(=O)[C@H](Cc1ccc(O)cc1)NC(=O)[C@H](CO)NC(=O)[C@H](Cc1c[nH]c2ccccc12)NC(=O)[C@H](Cc1cnc[nH]1)NC(=O)[C@@H]1CCC(=O)N1`, the outcome in experiment [1], in experiment [2] and in experiment [3] was inactive.
For the molecule `O=C1[O][Bi][O]c2ccccc21`, the molecule was called inactive in experiment [1], in experiment [2] and in experiment [3].
Turning to `COc1cc([C@@H]2c3cc4c(cc3[C@@H](O[C@@H]3O[C@@H]5CO[C@@H](C)O[C@H]5[C@H](O)[C@H]3O)[C@H]3COC(=O)[C@H]23)OCO4)cc(OC)c1O`, the outcome in experiment [1], in experiment [2] and in experiment [3] was inactive.
Take `CCCCC(C)(O)C/C=C/[C@H]1[C@H](O)CC(=O)[C@@H]1CCCCCCC(=O)OC` (stereo not given in full): the molecule was classed as inactive in experiment [1], in experiment [2] and in experiment [3].
As for `CC1(C)S[C@@H]2[C@H](NC(=O)[C@H](N)c3ccc(O)cc3)C(=O)N2[C@H]1C(=O)O`, the molecule was classed as inactive in experiment [1], in experiment [2] and in experiment [3].
